# Measured values from PubChem BioAssay AID376 (PDSP, 2006).
# In all, about 2,000 compounds went through this assay and about 250 (12%) were called active. For the sample, actives were picked, then their nearest neighbours and some compounds at random. Unmarked numbers belong to inactive results. Rule as the data show it: active = hERG blockade below about -20% or above about 20%; inactive = in between.
# Target: Voltage-gated inwardly rectifying potassium channel KCNH2 (Homo sapiens) (UniProt Q12809)
# Sequence (Q12809 whole entry, looked up): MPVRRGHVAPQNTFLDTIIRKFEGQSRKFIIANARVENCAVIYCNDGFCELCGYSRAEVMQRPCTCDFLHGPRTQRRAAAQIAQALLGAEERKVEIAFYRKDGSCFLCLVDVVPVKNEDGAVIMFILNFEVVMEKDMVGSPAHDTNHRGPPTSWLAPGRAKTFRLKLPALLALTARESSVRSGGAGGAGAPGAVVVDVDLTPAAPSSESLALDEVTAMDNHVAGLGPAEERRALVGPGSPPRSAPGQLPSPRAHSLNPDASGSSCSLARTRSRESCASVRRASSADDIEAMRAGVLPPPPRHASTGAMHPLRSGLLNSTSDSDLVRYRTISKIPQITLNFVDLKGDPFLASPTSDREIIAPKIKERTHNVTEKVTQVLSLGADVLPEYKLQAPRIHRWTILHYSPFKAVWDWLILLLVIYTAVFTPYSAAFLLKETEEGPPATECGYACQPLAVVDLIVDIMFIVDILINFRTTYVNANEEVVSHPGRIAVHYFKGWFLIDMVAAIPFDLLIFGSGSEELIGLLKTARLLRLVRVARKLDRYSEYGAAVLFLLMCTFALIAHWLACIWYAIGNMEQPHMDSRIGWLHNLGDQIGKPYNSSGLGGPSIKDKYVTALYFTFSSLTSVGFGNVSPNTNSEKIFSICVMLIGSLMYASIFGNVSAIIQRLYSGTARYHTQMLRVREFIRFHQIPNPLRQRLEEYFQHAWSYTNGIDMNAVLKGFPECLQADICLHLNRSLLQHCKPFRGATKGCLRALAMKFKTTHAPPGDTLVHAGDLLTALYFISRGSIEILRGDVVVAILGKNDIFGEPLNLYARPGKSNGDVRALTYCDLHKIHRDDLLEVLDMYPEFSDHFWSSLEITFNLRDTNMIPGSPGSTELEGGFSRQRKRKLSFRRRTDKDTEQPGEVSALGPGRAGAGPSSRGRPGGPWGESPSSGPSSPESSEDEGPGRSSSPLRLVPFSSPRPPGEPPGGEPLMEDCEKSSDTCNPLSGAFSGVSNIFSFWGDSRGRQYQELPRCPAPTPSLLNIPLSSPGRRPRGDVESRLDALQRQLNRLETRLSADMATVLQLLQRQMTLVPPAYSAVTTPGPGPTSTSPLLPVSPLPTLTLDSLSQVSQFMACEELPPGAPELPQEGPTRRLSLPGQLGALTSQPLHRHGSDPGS
# Experiment: KCNH2 potassium channel function modulators, cell-based (AID 376);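 also: 0% = buffer alone and 100% = reference blocker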
# Conditions: hERG-expressing cells, channel activity single-concentration screen; concentration not given here
row,Compound,hERG blockade
1,O=C(O)C(Cc1ccccc1)Cc1ccccc1,-4.1%
2,O=C(CC1(O)CCCCC1)OC1CCCC1,-2.11%
3,CSC(=[SH+])[N-]N=C(c1ccccn1)c1ccccn1.[Cu][Br],3.34%
4,O=C(O)Cc1cc(Cl)ccc1O,-4.5%
5,Cc1ccc(N=Nc2c(O)c(S(=O)(=O)O)cc3cc(S(=O)(=O)O)ccc23)c(C)c1,2.33%
6,c1cncc(CNc2ncn[nH]2)c1,-6.56%
7,CC(C)C1OC(C=Cc2ccccc2)OCC1(C)C (centres undefined),10.1%
8,Oc1c(Cl)cc(C(c2cc(Cl)c(O)c(Cl)c2)C(c2cc(Cl)c(O)c(Cl)c2)c2cc(Cl)c(O)c(Cl)c2)cc1Cl,25.7% (active)
9,Cc1nc(CN2CCCCC2)c(O)c(=O)[nH]1,-28.2% (active)
10,CN(C)CCCN1c2ccccc2Sc2ccc3ccccc3c21,112% (active)
11,O=C(O)CCCCn1ccc(=O)[nH]c1=O,-28% (active)
12,O=C(O)C1C2CC3C(OC(=O)C31)C2Br (centres undefined),2.45%
13,CC(=O)Nc1ccc2c(c1)C(=Cc1ccc([N+](C)(C)C)cc1)c1ccccc1-2,24.7% (active)
14,CC(=O)n1c(COS(C)(=O)=O)nc2ccccc21,4.86%
15,O=C(O)c1ccc(NC(c2ccccc2)c2ccc3cccnc3c2O)cc1 (centres undefined),-7.8%
16,Cc1ccc(S(=O)(=O)NCc2cccc([N+](=O)[O-])c2)cc1,14.6%
17,NC(CNO)C(=O)O (centres undefined),-10.6%
18,O=C1C2C3C=CC(C2C(=O)N1CN1CCSCC1)C1C2C(=O)N(CN4CCSCC4)C(=O)C2C31 (centres undefined),7.62%
19,O=[N+]([O-])c1ccc(Cl)c(CNc2ncnc3c2ncn3C2CCCCO2)c1 (centres undefined),7.11%
20,O=C(O)c1ccc([N+]2=Cn3c(nc4ccccc43)C2)cc1,6.37%
21,O=C(O)C(Cc1ccnc2ccccc12)=NO,-22.9% (active)
22,CN1CCN(CCCN2c3ccccc3Sc3ccc(C(F)(F)F)cc32)CC1,29.9% (active)
23,CC(C)=NNc1ncnc2nc[nH]c12,-8.04%
24,O=C(O)C(Sc1ccc(Cl)cc1)Sc1ccc(Cl)cc1,-7.17%
25,C=C(C)CNCCN,-5.55%
26,O=C1Nc2ccccc2C1=Nc1ccc(S(=O)(=O)Nc2nccs2)cc1,-2.12%

row,Compound,hERG blockade
1,O=C(O)C(Br)C(Br)c1ccccc1[N+](=O)[O-] (centres undefined),-1.11%
2,Nc1ncnc2c1nc(-c1ccccc1)n2C1OC(CO)C(O)C1O (centres undefined),-5.56%
3,COc1ccc(C=NNC(=O)O)cc1,-2.22%
4,O=C(O)C1CC=CCC1C(=O)Nc1cccc(O)c1 (centres undefined),7.36%
5,Cc1ccc(N=Nc2c(O)ccc3cc(S(=O)(=O)O)ccc23)cc1,31% (active)
6,CC1OC(O)C(O)C(O)C1O (centres undefined),8.47%
7,Oc1ccc2ccccc2c1C=Cc1ccc2c(Br)cc(Br)c(O)c2n1,11%
8,CN(C)CC(O)c1ccc(Cl)c2ccccc12 (centres undefined),28.3% (active)
9,CC1=CC(=C(c2ccc(O)c(C)c2)c2ccccc2C(=O)O)C=CC1=O,30.9% (active)
10,S=C1SCN(C2CCCCCCCCCCC2)CN1C1CCCCCCCCCCC1,0.139%
11,CC1(C)OC2COC(c3[nH]nc4c(=O)[nH]c(=O)[nH]c34)C2O1 (centres undefined),16.5%
12,Cn1cnc([N+](=O)[O-])c1Sc1nc(N)nc2c1ncn2Cc1ccccc1,37% (active)
13,CC1=NCC[N+]1(CCc1ccccc1)Cc1ccccc1 (centres undefined),13.6%
14,CC(=NO)c1cccc[n+]1Cc1ccccc1,-12.2%
15,Cc1nc2cccc([N+](=O)[O-])c2n1CCCN(C)C,3.79%
16,Nc1nc(SCCc2ccccc2)c2[nH]cnc2n1,-0.569%
17,O=C(Oc1ccc2c(c1)CN(Cc1ccccc1)CO2)c1ccccc1,13%
18,CC(=NNS(=O)(=O)c1ccc(C)cc1)P(=O)(O)O,15.5%
19,CCOC(=S)SCC(=O)O,0.925%
20,O=C1Oc2ccccc2C(=O)C1=CN1C(=O)NC(=Cc2ccccc2O)C1=O,10.5%
21,Nc1nc(Sc2ccc([N+](=O)[O-])c3nonc23)c2[nH]cnc2n1,23.5% (active)
22,CC(CN(C)C)C(O)(c1ccccc1)c1ccccc1 (centres undefined),7.73%
23,CC1CC2C3CCC4=CC(=O)C=CC4(C)C3(Cl)C(Cl)CC2(C)C1(O)C(=O)COP(=O)(O)O (centres undefined),10.3%
24,CC(=N[O-])C(C)=N[O-].CC(=N[O-])C(C)=N[O-].[CH2-]CCN1CCOCC1.[Co].c1ccncc1,17.9%
25,NS(=O)(=O)c1ccc(N=Nc2ncccc2O)cc1,17.7%
26,O=C(O)CCNc1ncnc2nc[nH]c12,14%

row,Compound,hERG blockade
1,CC(CNC(N)=O)NC(N)=O (centres undefined),2.5%
2,CN(C)CC(C)(C)CN1c2ccccc2Sc2ccccc21,22.5% (active)
3,O=C(O)C=CC(=O)Nc1ccccn1,5.5%
4,OC(COc1cccc2ccccc12)CN1CCOCC1 (centres undefined),2.26%
5,O=C(O)COc1c(Cl)cc(Cl)c2cccnc12,-8.13%
6,BrC(c1cccc2ccccc12)c1cccc2ccccc12,-6.84%
7,Nc1c(S(N)(=O)=O)cc(S(N)(=O)=O)cc1S(N)(=O)=O,11.4%
8,CCn1c(CCCc2nc3c([nH]2)c(=O)n(C)c(=O)n3C)nc2c1c(=O)n(C)c(=O)n2C,25.2% (active)
9,c1ccc(CN2CCC3(CC2)SSC2(CCN(Cc4ccccc4)CC2)SS3)cc1,1.07%
10,O=C(O)C1CCCN1 (centres undefined),5.2%
11,Nc1nc(N)c2nn(-c3ccc(C(=O)O)cc3)nc2n1,14.6%
12,NC(=O)NC(=O)C1CCCCC1C(=O)O (centres undefined),-24.9% (active)
13,Nc1nc(N)[n+]([O-])c(N)c1NCO,-6.48%
14,Nc1ncnc2nc[nH]c12.Nc1ncnc2nc[nH]c12.[Cl][Pt]([Cl])([Cl])[Cl],0.497%
15,NNC(=O)CCc1ccc2ccc3ccccc3c2c1,-44.7% (active)
16,CC(SCc1ccccc1)C(=O)O (centres undefined),3.31%
17,CC(C)C1OC(=O)C=CC=CC=CC=CC=CCC(O)C(C)C(O)CC(O)CC(O)CC(O)CC(O)CC(O)CC(O)C=CC1C (centres undefined),5.61%
18,Nc1nc(-c2ccc3ccccc3c2)cc(-c2cc(-c3ccc4ccccc4c3)nc(N)n2)n1,2.73%
19,NCc1ccc(C(=O)O)cc1,-10.8%
20,O=C(O)C1C2C=CC(O2)C1C(=O)Nc1ccccc1 (centres undefined),-12.4%
21,c1ccc2c(CN3CCN(Cc4c[nH]c5ccccc45)CC3)c[nH]c2c1,-0.497%
22,O=c1oc2ccccc2c(O)c1C=Nc1nc(-c2ccc(O)c(O)c2)cs1,-3.45%
23,CN1CCCC1c1cccnc1.O=C(O)c1ccccc1O.O=C([OH2+])c1ccccc1O.O=C([OH2+])c1ccccc1O.[Mn+2] (centres undefined),13.4%
24,CCCS(=O)(=O)O,-0.642%
25,NN(CC(=O)O)CC(=O)O,0.375%
26,O=C(O)C(Cc1cn[nH]n1)=NO,7.89%

row,Compound,hERG blockade
1,OCC1OC(N2CCN(C3OC(CO)C(O)C(O)C3O)CC2)C(O)C(O)C1O (centres undefined),-5.49%
2,FC(F)(F)c1nc(SCc2ccc(Cl)cc2)n[nH]1,4.58%
3,CCC1CC(=O)N(SCC(N)C(=O)O)C1=O (centres undefined),-6%
4,O=C1CN2CCN(CC2)CC(=O)Nc2ccc(cc2)S(=O)(=O)c2ccc(cc2)NC(=O)CN2CCN(CC2)CC(=O)Nc2ccc(cc2)S(=O)(=O)c2ccc(cc2)N1,6.34%
5,Nc1ccc(N(S(=O)(=O)c2ccccc2)S(=O)(=O)c2ccccc2)c(Cl)c1,0.845%
6,COc1ccc2c3c([nH]c2c1)C1CC2C(CC(O)C(OC)C2C(=O)O)CN1CC3 (centres undefined),5.28%
7,CC(NCCN(C)C)C1CCC2C3CCc4cc(O)ccc4C3CCC12C (centres undefined),22.1% (active)
8,CC(C)c1cc(CN(C)C)c(O)c(C(C)(C)C)c1,13.4%
9,O=C(O)C(Cc1c[nH]c2ccccc12)C(=O)NO (centres undefined),-0.439%
10,CN(CCc1ccccn1)c1ccc2c(c1)C(=O)c1ccccc1-2,75.4% (active)
11,NS(=O)(=O)c1cc(C(=O)O)c(Cl)c([N+](=O)[O-])c1Cl,-6.38%
12,Cc1ccc(C(O)c2cnc(C)n2Cc2ccccc2)cc1 (centres undefined),0.183%
13,Clc1ccc(CSc2ncnc3c2ncn3C2CCCCO2)cc1 (centres undefined),24.5% (active)
14,CN1CCN(CN2C(=O)C3C4C=CC(C3C2=O)C2C3C(=O)N(CN5CCN(C)CC5)C(=O)C3C42)CC1 (centres undefined),2.12%
15,CN(C)CCCc1c2ccccc2nc2ccc(Cl)cc12,35.2% (active)
16,CN(C)S(=O)(=O)Nc1ccccn1,4.55%
17,Cc1cc(=O)[nH]c2cc3oc4ccccc4c3cc12,4.54%
18,C[N+](C)(C)c1ncnc2c1ncn2C1CCCCO1 (centres undefined),-24.9% (active)
19,CC(C)(COC1CC2CCC1(C)C2(C)C)[N+](=O)[O-] (centres undefined),-4.38%
20,S=c1nc[nH]c2c1ncn2Cc1ccco1,-15.9%
21,CSc1nc(C)cc(Nc2ccc(O)c(CN3CCCCC3)c2)n1,14.8%
22,CC(C)C(Sc1nc(N)nc2nc[nH]c12)C(=O)O (centres undefined),1.36%
23,O=S(=O)(O)c1ccc2c(N=Nc3c(O)ccc4ccccc34)cccc2c1,49.9% (active)
24,CN(C)CCCSc1nc2ccccc2[nH]1,-13.7%
25,C[N+]1(C)CCc2cc(O)c(O)cc2C1Cc1ccc(O)c(O)c1 (centres undefined),-10.5%
26,O=C1c2ccccc2C(=O)N1CCCSc1ccccc1,23.2% (active)
